The record followed here is article PMC7819943, “Rice protein-binding microarrays: a tool to detect cis-acting elements near promoter regions in rice”.

Over roughly 68,000 sequences, “fluorescence intensity (a.u.)” has its median near 9,100; the highest 2% begin near 16,000. This is one part of a sample in which the highest values are shown more often than they occur.

Chain of OsWRKY34 (Q0JBA9 entry or part of it): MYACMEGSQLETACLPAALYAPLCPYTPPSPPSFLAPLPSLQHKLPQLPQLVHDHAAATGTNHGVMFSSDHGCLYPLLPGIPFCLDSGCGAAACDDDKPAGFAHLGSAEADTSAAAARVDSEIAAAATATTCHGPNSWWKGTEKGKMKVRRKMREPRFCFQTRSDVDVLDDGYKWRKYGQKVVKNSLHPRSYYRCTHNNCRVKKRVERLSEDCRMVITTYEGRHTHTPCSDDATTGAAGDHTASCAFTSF

The target of this assay is OsWRKY34 (Oryza sativa, UniProt Q0JBA9 1-250). As to the kind of experiment: protein-binding microarray (RPBM); PBS, 2% BSA, 51.3 ng/ul salmon testes DNA, 50 uM zinc acetate, 200 nM TF, 25 C, 1 h; high values mean tight binding. The settings on record: protein: recombinant; tags: N-terminal polyhistidine and DsRed monomer fusion (pET32a); label: CyDye5-dUTP incorporated in the synthesized complementary strand; 3' TTTTT single-stranded linker to array surface; dsDNA, one strand shown. In short, it runs like this:
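Binding signal here means per-feature fluorescence intensity in arbitrary units. The values were read on an Axon 4000B scanner after a custom Agilent array, double-stranded by primer extension with Cy5-dUTP, was incubated with 200 nM protein at 25 °C for 1 h in PBS with 2% BSA, salmon testes DNA and 50 µM zinc acetate, then washed. The proteins were transcription factors with an N-terminal polyhistidine tag and DsRed, expressed in E. coli BL21-CodonPlus and purified on Ni–NTA.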
For the sequence “ATATATATATATATATATGTGTGTATATATATATATATATCGGAGTCACCTAGTGCAG”, the binding signal was 8920 fluorescence intensity (a.u.).

For “GGGCCTAGTTTTTCCAGGTAAAGTTGACCAAAAGTCTTCACGGAGTCACCTAGTGCAG”, the binding signal was 8890 fluorescence intensity (a.u.). Take “TGTGTTTGAGGGGTGTGTATGTGTTGTGTTGTAGGTCAACCGGAGTCACCTAGTGCAG”: the binding signal was 9510 fluorescence intensity (a.u.).

Take “TTTTGAAATCCGCGCCTACTTTTTTCTTGTCTCTTCTGTGCGGAGTCACCTAGTGCAG”: the binding signal was 8400 fluorescence intensity (a.u.).

With “CGTCCGGCCGCGAAACCGAGCCTTCTGACCACCGCCGAAACGGAGTCACCTAGTGCAG”, the binding signal is 8050 fluorescence intensity (a.u.). For “ATATATATGGATTAGGTTTGGATTGGGGATCATTTGTATGCGGAGTCACCTAGTGCAG” the value was 8360 fluorescence intensity (a.u.). For “TGTCTACATACGCTCAATCCATTATTCCCCTATTACATCACGGAGTCACCTAGTGCAG”, the binding signal was 9500 fluorescence intensity (a.u.). Regarding “GTAACCCTAATTTCAGAAACTAAACACAGTCACGTAAGAACGGAGTCACCTAGTGCAG”, the binding signal is 65500 fluorescence intensity (a.u.). Regarding “GGAGGCGGTGGTGTTGGAGTTGGAGGGCGCGTGGAGGTGGCGGAGTCACCTAGTGCAG”, the binding signal was 12900 fluorescence intensity (a.u.). In the case of “ACTATGGGCTTTTGCATCAACAATTGCGAATTTTTTGTATCGGAGTCACCTAGTGCAG”, the binding signal is 9280 fluorescence intensity (a.u.).

On to “CTTTCCTGTACTATTTTACTGTCCGATTTACAACATGTGACGGAGTCACCTAGTGCAG”, for which the binding signal was 12900 fluorescence intensity (a.u.). For “CCACCTCGTTTTATGTAAAACACTTAATCTTCAACTTCAGCGGAGTCACCTAGTGCAG” the value was 8860 fluorescence intensity (a.u.); for “TGACACCGTTGACTTTTCGACCAATGTTTGACCATTCGTTCGGAGTCACCTAGTGCAG”, 24400 fluorescence intensity (a.u.). As to “TGGTTTTTCATTTTGTGTGCGTGTGCACGTTTGTGTGGGGCGGAGTCACCTAGTGCAG”, the binding signal was 12700 fluorescence intensity (a.u.).

Consider “CCGTTACATGACGTGGGCCCCACCCAGCCGCGCCAGCCCACGGAGTCACCTAGTGCAG”, for which the binding signal was 8450 fluorescence intensity (a.u.). Next, “TACTCCCTCCGTATTTTAATGTATGACGCCGTTGACTTTTCGGAGTCACCTAGTGCAG”: 13900 fluorescence intensity (a.u.); “ACCACCACCGTCTCAACTCTCTCTCAGACTGTCCGCCATGCGGAGTCACCTAGTGCAG”: 8030 fluorescence intensity (a.u.); “TGGGACTTTATTTGCACTGGTTTTGGGAGTTGAGGGACACCGGAGTCACCTAGTGCAG”: 8550 fluorescence intensity (a.u.). “CTGTATCCCCATTCGCTGTCAAAATTCAATTCACTGTCTTCGGAGTCACCTAGTGCAG”: the binding signal was 9640 fluorescence intensity (a.u.). With “GTGTTAGGTGCTGAGATTTTTGTACTTGCTTTATTATTTTCGGAGTCACCTAGTGCAG”, the binding signal is 8860 fluorescence intensity (a.u.). For “GGAGCGATGACGTTCTATACCTTCGGCCTTCGTTTGACCGCGGAGTCACCTAGTGCAG”, the binding signal was 10600 fluorescence intensity (a.u.). As for “TTTGTGGGTGATGGTGGGTGGGAGTGGGATAGGGCGGCCCCGGAGTCACCTAGTGCAG”, the binding signal was 17000 fluorescence intensity (a.u.).

In the case of “TTTGACCAACCGAAACTCGACGGCCCACCCACCAACCACCCGGAGTCACCTAGTGCAG”, the binding signal was 9420 fluorescence intensity (a.u.).
